Screening data as filed in PubChem BioAssay.
Most compounds without a hit are left out; they make up all but 1.3% or so of the library.
KLK7 zymogen act: proKLK7 zymogen activators, primary screen, biochemical, fluorescence intensity; AID 652039, 2013; Kallikrein-7 (Homo sapiens), P49862; 370,000 compounds, 0.9% hits; purified proKLK7, EDANS-DABCYL substrate fluorescence; 100% is mature enzyme control, 0% vehicle; activation, % at 7 µM;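 active = activation above the mean of all tested compounds plus 3 SD, computed per campaign excluding outliers beyond control limits, cut at about 13% in these data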
Target sequence (P49862 whole entry, looked up): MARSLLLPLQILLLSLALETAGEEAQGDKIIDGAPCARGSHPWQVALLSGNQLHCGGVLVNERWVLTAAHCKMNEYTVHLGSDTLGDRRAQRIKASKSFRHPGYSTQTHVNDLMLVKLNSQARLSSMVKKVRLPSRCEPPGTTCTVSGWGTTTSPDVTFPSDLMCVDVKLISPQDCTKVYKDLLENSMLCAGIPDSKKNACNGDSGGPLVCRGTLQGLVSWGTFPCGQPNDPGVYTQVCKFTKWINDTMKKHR
GC-A act: GC-A stimulated cGMP production enhancers – HEK293 GC-A cells, cGMP TR-FRET, EC30 ANP, primary screen | 370,000 compounds, 0.14% hits | activation, % at 10 µM | AID 1671463, 2021 | Atrial natriuretic peptide receptor 1 (Homo sapiens), P16066 | 0% at EC30 ANP, 100% saturating ANP; in the data active = activation above about 40%
NPR2 activator: human GC-B receptor activators, primary screen, HEK293 GC-B cells, cGMP TR-FRET, EC30 CNP | Atrial natriuretic peptide receptor 2 (Homo sapiens), P20594 | 0% at EC30 CNP, 100% saturating CNP | activation, % at 10 µM | 370,000 compounds, 0.11% hits | AID 1920062, 2024;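 active = activation at 10 µM reaching about 35% in either raw or pattern-adjusted values, limit read from the data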
HIF activator: HIF pathway transcriptional activators, primary screen, cell-based, U2OS HRE-luciferase, luminescence; U2OS HRE-luciferase reporter; normalized: DMSO 0%, desferrioxamine 100%; activation, % at 7.5 µM (by protocol); 300,000 compounds, 0.32% hits; AID 1910, 2009;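 active = mean activation of at least 10% of the iron chelator positive control signal, with at least half of replicates also reaching 10%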
proKLK7 act conf: proKLK7 zymogen activators, confirmation, biochemical, fluorescence intensity, triplicate; 3,200 compounds, 68% hits; purified proKLK7, EDANS-DABCYL substrate fluorescence; scaled: vehicle 0, mature enzyme 100; activation, % at 7 µM; shares compounds with KLK7 zymogen act;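 active = activation, as change over the incubation, above the mean of all tested compounds plus 3 SD, cut at about 13% in these data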
EDANS-DABCYL int: EDANS-DABCYL substrate optical interference, artefact control for kallikrein-7 zymogen activator project, biochemical, fluorescence intensity, high throughput; shares compounds with KLK7 zymogen act; no enzyme, 4 h; solvent 0%, active enzyme control 100%; activation, % at 7 µM; 3,200 compounds, 80% hits; AID 686952, 2013;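 active = activation above the all-compound mean plus 3 SD, ignoring values outside control-based bounds, cut at about 4.8% in these data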;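 also: value is the 4 h activation minus the activation read at time zero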
K7 EDANS ctr: EDANS fluorescence interference in dose response, no enzyme | EC50, µM | 250 compounds, 20% hits | EDANS-DABCYL peptide fluorescence interference | shares compounds with KLK7 zymogen act;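 active = compounds that raise the fluorescence signal in this interference counterscreen, with EC50 at or below 10 µM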;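 also: intact quenched peptide substrate alone read at 355 nm excitation and 520 nm emission; signal is fluorescence gain from T0 to T4 after four hours at room temperature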
An asterisk follows results filed as active; i = inactive; . = not tested or not shown.

SMILES	KLK7 zymogen act	GC-A act	NPR2 activator	HIF activator	others
c1cc2c(cc1[C@H]1OC[C@H]3[C@@H]1CO[C@H]3c1ccc3c(c1)OCO3)OCO2	0	0	1	.
COc1ccc(-n2c(/C=C/c3ccc(O)cc3)nc3ccccc3c2=O)cc1	0	-5	8	0
CC(=O)c1c(C)n(Cc2ccccc2)c2ccc(O)cc12	0	74*	15	0
CO[C@H]([C@H](C)/C=C/N(C)C=O)[C@@H](C)C(=O)CC[C@H](C)[C@H](O)[C@H](C)[C@H]1OC(=O)/C=C/C(C)=C/[C@H](O)[C@H](OC)C[C@@H]2C=CC[C@@H](C[C@H](OC)[C@@H](CO)[C@@H](OC)C[C@@H](OC)[C@@H]1C)O2	.	-27	-29	.
COc1ccc(-c2cc(=Nc3ccccc3)c3cc(C)ccc3o2)cc1	-14	-3	-2	0
O=c1[nH]cc(N(CCCl)CCCl)c(=O)[nH]1	0	3	-4	.
O=C(CN1C(=O)[C@@H](Cc2ccccc2)N=C(c2ccccc2)c2ccccc21)NC1CCCCC1	0	-21	-27	.
Nc1c(C(=O)NCc2ccco2)c2nc3ccccc3nc2n1Cc1ccccc1	-48	-11	-9	0
COc1ccccc1N1C(=O)NC(=O)/C(=C\c2cnn(-c3ccccc3)c2)C1=O	0	52*	11	0
CN(C)[C@@H]1C(=O)C(C(N)=O)=C(O)[C@@]2(O)C(=O)C3=C(O)c4c(O)ccc(Cl)c4[C@@](C)(O)[C@H]3C[C@@H]12	13*	5	3	0	proKLK7 act conf=37*;EDANS-DABCYL int=35*
O=C(O)c1cc2ccccc2n1C1CCN(Cc2ccccc2)CC1	0	0	3	.
CCOP(=S)(OCC)Oc1cc(C)nc(C(C)C)n1	0	2	74*	.
COc1cccc(C(=O)C2CCCN(Cc3ccc4nsnc4c3)C2)c1 (centres undefined)	1	1	-2	243*
Cn1c(O)c(/C=C2\C=c3ccccc3=NC2=O)c(=O)n(C)c1=O	13*	-2	0	1	proKLK7 act conf=14*;EDANS-DABCYL int=12*
Cn1c(O)c(/C=C2\C=Nc3ccccc32)c(=O)n(C)c1=O	0	5	12	1
O=C(CN1C(=O)[C@@H](Cc2c[nH]c3ccccc23)N=C(c2ccccc2)c2ccccc21)NC1CCCCC1	0	-4	-3	.
COc1ccc(OC)c(NC2=NCCCS2)c1	-1	-3	1	37*
COc1ccc(-c2cc(=NCCC(=O)O)c3cc(C)ccc3o2)cc1	85*	7	3	4	proKLK7 act conf=69*;EDANS-DABCYL int=73*
CC(=O)N1CCC2(CC1)CC(=O)c1cc(OCC(=O)N3CCN(C)CC3)ccc1O2	42*	5	5	0	proKLK7 act conf=63*;EDANS-DABCYL int=68*
O=c1[nH]c(=S)n(Cc2ccc(F)cc2)c(O)c1/C=N/N1CCCCC1	14*	-2	4	0	proKLK7 act conf=2;EDANS-DABCYL int=1
Cc1cc(OCC(=O)N2CCCN(C)CC2)ccc1Cl	0	-1	4	2
CCOc1ccc(-c2cc(C)[n+](CCO)c(-c3ccc(OCC)cc3)c2)cc1	94*	8	-2	0	proKLK7 act conf=70*;EDANS-DABCYL int=69*
COc1cc2c(cc1OC)[C@H]1C(=O)c3ccc4c(c3O[C@H]1CO2)C[C@@H](C(C)(C)O)O4	1	56*	3	.
COc1ccc2cc(C(=O)C3CCCN(C4CCOCC4)C3)ccc2c1 (centres undefined)	139*	2	-2	0	proKLK7 act conf=4;EDANS-DABCYL int=20*
N=c1c2c(-c3ccccc3)c(-c3ccccc3)n(Cc3ccccc3)c2ncn1C1CCC(O)CC1 (centres undefined)	0	-25	-9	.
SMILES	KLK7 zymogen act	GC-A act	NPR2 activator	HIF activator	others
C#CC1(O)CCC2C3CCC4=CC(=O)CCC4=C3C=CC21C (centres undefined)	14*	2	0	.	proKLK7 act conf=9;EDANS-DABCYL int=11*
Cc1cc(OCC(=O)N2CCC(C(=O)O)CC2)c2c3c(c(=O)oc2c1)CCC3	19*	3	2	0	proKLK7 act conf=13*;EDANS-DABCYL int=16*
CCCCCCn1c(N)c(C(=O)NCCN2CCOCC2)c2nc3ccccc3nc21	-69	28	36*	0
COC(=O)C(C)Oc1cc(C)cc2oc(=O)c3c(c12)CCC3 (centres undefined)	16*	5	13	0	proKLK7 act conf=7;EDANS-DABCYL int=12*
CN1C(=O)C(=Cc2ccc(SC3CCCCC3)o2)C(=O)N(C)C1=O	-1	47*	-2	0
Cc1ccccc1CCC[C@H](CC1CCCCC1)CN(C)C(=O)Oc1ccccc1	0	-4	-1	.
O=C(Cc1cc(=O)oc2cc(O)ccc12)NN=Cc1ccc(N(CCCl)CCCl)cc1	119*	-5	-6	.	proKLK7 act conf=44*;EDANS-DABCYL int=31*;K7 EDANS ctr=i
CC(C)Cc1nnc(NC(=O)CCC(=O)N2CCC3(CC2)OCCO3)s1	0	-3	4	21*
CC[C@H](C)[C@@H]1OC(=O)[C@H](C(C)C)N(C)C(=O)[C@H](C(C)C)NC(=O)[C@@H](C)[C@@H](CCCC#CBr)OC(=O)[C@H](C(C)C)N(C)C(=O)C2CCCN2C1=O (some centres undefined)	.	3	5	.
O=C(CN1C(=O)CN=C(c2ccccc2)c2cc(Cl)ccc21)NC1CCCCC1	0	-11	-13	.
COC(=O)C1(N(C)c2ccccc2)CCN(Cc2ccccc2)CC1	1	4	1	.
CC(C)C(NC(=O)OCc1ccccc1)P(=O)(Oc1ccccc1)Oc1ccccc1 (centres undefined)	0	-10	-5	.
COc1ccc2c3c([nH]c2c1)[C@H](C=C(C)C)N1C(=O)[C@@H]2CCCN2C(=O)[C@@H]1C3	11	-1	0	.
C=C(C)CSc1nnc([C@@H](N)Cc2c[nH]c3ccccc23)o1	1	2	-3	0
O=C(c1cc2c(s1)-c1ccccc1OC2)N1CCC2(CC1)OCCO2	50*	-1	1	5	proKLK7 act conf=63*;EDANS-DABCYL int=75*
Cc1cc(O)c2c(C)c(CC(=O)N3C[C@H]4C[C@@H](C3)c3cccc(=O)n3C4)c(=O)oc2c1	-6	4	-6	0
O=[N+]([O-])c1cccc(O)c1	1	5	-2	.
NC(Cc1ccccc1)[P+](=O)O (centres undefined)	1	3	4	.
Cc1cc(=O)oc2cc3c(cc12)CCCN3	60*	-8	-1	-1	proKLK7 act conf=66*;EDANS-DABCYL int=63*
N#CC1=C(N)Oc2cc(O)ccc2C1c1ccc2c(c1)OCO2 (centres undefined)	1	44*	7	0
CCC(NC(=O)OCc1ccccc1)P(=O)(Oc1ccccc1)Oc1ccccc1 (centres undefined)	1	-2	-11	.
N#CC1c2ccccc2-n2nncc2CN1C(=O)c1ccc([N+](=O)[O-])o1 (centres undefined)	0	0	5	.
